# Shown are actives, neighbours in structure and some others; about 1.2% of the full set was active somewhere.
# GSH fluor: compound fluorescence on glutathione beads, profiling panel, artefact control, biophysical, 488/530 nm, flow cytometry | fluorescence (KMESF) at 10 µM | actives 0.25% (n = 190,000) | GSH beads flow cytometry, compound fluorescence 488/530 nm; stronger effect = higher value; in the data active means fluorescence above about 89;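 further: glutathione beads carrying GST-tagged Bcl family fusion proteins plus one bare bead set; values are compound well signal with DMSO vehicle wells as background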
# Avidin fluor: green autofluorescence of compounds with avidin beads – biophysical, 488/530 nm, flow cytometry, artefact control, profiling panel. compound fluorescence 488/530 nm; stronger effect = higher value. AID 1775, 2009. fluorescence (KMESF) at 10 µM. actives 0.38% (n = 220,000); in the data active means fluorescence above about 47
# RGS16-Gao HTS: modulators of RGS16 binding to Galphao, primary screen, biochemical, human proteins, multiplexed bead flow cytometry. binding response (% of control), % at 10 µM. bead-based flow cytometry RGS16-Galphao binding, fluorescence; actives lie on both sides. actives 0.38% (n = 220,000). AID 1441, 2008;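 further: Galphao activated by GDP with aluminum fluoride before binding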
# Target sequence (O15492 whole entry, looked up): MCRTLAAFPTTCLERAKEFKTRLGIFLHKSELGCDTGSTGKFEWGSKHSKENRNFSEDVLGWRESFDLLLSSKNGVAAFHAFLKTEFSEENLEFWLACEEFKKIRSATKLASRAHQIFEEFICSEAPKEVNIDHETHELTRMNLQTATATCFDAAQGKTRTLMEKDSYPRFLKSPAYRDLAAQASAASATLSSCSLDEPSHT
# Target sequence (P09471 whole entry, looked up): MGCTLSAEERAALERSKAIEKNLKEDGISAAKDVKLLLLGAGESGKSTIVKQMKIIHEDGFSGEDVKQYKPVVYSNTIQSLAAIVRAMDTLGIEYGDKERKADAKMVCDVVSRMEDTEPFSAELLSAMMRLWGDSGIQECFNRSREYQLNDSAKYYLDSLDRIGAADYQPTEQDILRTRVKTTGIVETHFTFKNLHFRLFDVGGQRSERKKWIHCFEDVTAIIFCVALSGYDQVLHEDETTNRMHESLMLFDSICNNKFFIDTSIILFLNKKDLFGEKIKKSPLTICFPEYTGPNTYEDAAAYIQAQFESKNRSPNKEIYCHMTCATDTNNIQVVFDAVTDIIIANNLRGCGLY
# RGS4-Gao reg: modulators of RGS4 binding to Galphao, primary screen, biochemical, multiplexed bead flow cytometry; binding response (% of control), % at 10 µM; actives lie on both sides; actives 0.33% (n = 220,000); in the data active means binding response below about 49% or above about 150%; inactive means in between;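 further: fluorescent Galphao activated with aluminum fluoride binding bead-coupled RGS4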
# Target sequence (P09471 whole entry, looked up): as above
# RGS8-Gao reg: RGS8-Galphao binding modulators, primary screen, biochemical, multiplexed bead flow cytometry; response (percent of control binding), % at 10 µM; actives 0.34% (n = 220,000); actives lie on both sides; Guanine nucleotide-binding protein G(o) subunit alpha (Homo sapiens), P09471; in the data active means response below about 60% or above about 140%; inactive means in between;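 further: Galphao activated as the GDP aluminium fluoride complex binding bead-coupled RGS8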
# RGS7-Gao: RGS7-Galphao binding modulators, primary screen, biochemical, multiplexed bead flow cytometry. Guanine nucleotide-binding protein G(o) subunit alpha (Homo sapiens), P09471. actives lie on both sides. binding response (% of control), % at 10 µM. actives 0.35% (n = 220,000). AID 1439, 2008; in the data active means binding response below about 49% or above about 150%; inconclusive means no clear call, values can overlap the other calls; inactive means in between;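 further: fluorescent Galphao held in activated GDP-AlF4 state binding bead-coupled RGS7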
# RGS4-Gao HTS: modulators of RGS–Galpha-o binding, primary screen, biochemical, multiplexed beads, flow cytometry, RGS4/7/8/16/19. shares compounds with RGS16-Gao HTS. multiplexed bead flow cytometry. RGS4–Galpha-o binding response, % at 10 µM. actives 99% (n = 1,600). AID 1504, 2009;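 further: fluorescently labeled Galpha-o bound to GDP with aluminium fluoride binding biotinylated RGS beads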
# Biotin-avidin: disruption of biotin probe capture by avidin, counter-screen for RGS protein interaction modulators, biochemical, flow cytometry, bead-based. shares compounds with RGS16-Gao HTS. streptavidin beads, fluorescein-biotin binding. inhibition, % at 10 µM. 1,700 tested, under 10 active. AID 1783, 2009;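 active means inhibition above 50%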;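 further: median green fluorescence of gated singlet beads compared with DMSO control wells; 0% = DMSO wells and 100% = complete loss of bead fluorescence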
# RGS8-Gao confirm: RGS8-Galphao binding modulators, confirmation, biochemical, multiplexed bead flow cytometry, single concentration; shares compounds with RGS16-Gao HTS; bead-based flow cytometry RGS8-Galphao binding, fluorescence; actives lie on both sides; binding response (% of control), % at 10 µM; actives 3% (n = 1,700); in the data active means binding response below about 72% or above about 130%; inactive means in between;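 further: Galphao activated as GDP AlF4 complex before binding bead RGS8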
# RGS7-Gao confirm: RGS7-Galphao binding modulators, confirmation, biochemical, multiplexed bead flow cytometry, single concentration; shares compounds with RGS16-Gao HTS; bead-based flow cytometry RGS7-Galphao binding; actives lie on both sides; response (percent of control binding), % at 10 µM; actives 7.8% (n = 1,700); in the data active means response below about 75% or above about 130%; inactive means in between;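 further: fluorescent Galphao activated with GDP and aluminum fluoride binding bead-coupled RGS7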
# RGS16-Gao conf: modulators of RGS16-Galphao protein binding, confirmation, biochemical, single concentration, multiplexed bead flow cytometry. shares compounds with RGS16-Gao HTS. bead-based flow cytometry; actives lie on both sides. response (% of control binding), % at 10 µM. actives 4% (n = 1,700). AID 1838, 2009; in the data active means response below about 74% or above about 130%; inactive means in between;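 further: Galphao activated as the GDP aluminium fluoride complex binding bead-coupled RGS16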
# RGS4-Gao single: modulators of RGS4-Galphao protein binding, confirmation, biochemical, single concentration, multiplexed bead flow cytometry; shares compounds with RGS16-Gao HTS; actives lie on both sides; binding response (% of control), % at 10 µM; actives 4% (n = 1,700); AID 1840, 2009; in the data active means binding response below about 74% or above about 130%; inactive means in between
# RGS19-Gao conf: regulators of RGS19-Galphao binding, confirmation, biochemical, single point, multiplexed bead flow cytometry | actives 5% (n = 1,700) | bead-based flow cytometry RGS19-Galphao binding; actives lie on both sides | response (percent of control binding), % at 10 µM | shares compounds with RGS16-Gao HTS; in the data active means response below about 50% or above about 160%; inactive means in between;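 further: 100% = no compound control and 0% = blank background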
# Active calls of the source: *; ? = inconclusive; nt = not tested or not shown; [ ] = remark or other dose. Unless noted, how the calls were made is not given here.
SMILES,GSH fluor,Avidin fluor,RGS16-Gao HTS,RGS4-Gao reg,RGS8-Gao reg,RGS7-Gao,Biotin-avidin,RGS8-Gao confirm,RGS7-Gao confirm,RGS16-Gao conf,RGS4-Gao single,RGS19-Gao conf,others
CCc1ccc2c(c1)cc(CN(C(=S)Nc1cccc(C)c1)C1CC1)c1nnnn12,10,27,98,100,101,99,nt,nt,nt,nt,nt,nt,
O=S(=O)(c1ccc(F)cc1)N1CCN(c2ncnc3c2cnn3-c2ccccc2)CC1,14,13,301,129,142*[activator],122,0,96,89,95,95,107,RGS4-Gao HTS=129*
O=c1oc2ccccc2c(N2CCCC2)c1[N+](=O)[O-],15,21,180*[activator],157*[activator],161*[activator],157*[activator],-1,93,84,87,89,75,
Cc1ccc(NC(=O)CCC(=O)OCc2ccc(Br)cc2)cc1,7,3,108,101,103,102,nt,nt,nt,nt,nt,nt,
CCOCC(=O)Nc1cc(C(=O)OC)cc(C(=O)OC)c1,6,2,203*[activator],110,128,104,0,107,102,111,102,108,RGS4-Gao HTS=110*
O=C(NN=C1C2CC3CC(C2)CC1C3)c1cccc(S(=O)(=O)N2CCOCC2)c1,9,17,109,103,102,102,nt,nt,nt,nt,nt,nt,
CN(CC(=O)N1CCN(c2cccc(Cl)c2)CC1)S(=O)(=O)c1cccs1,32,nt,178*[activator],177*[activator],131,144,-2,101,97,100,99,99,
COc1ccc(NC2c3ccccc3C(=O)N2c2cccnc2)cc1 (stereo unspecified),nt,8,96,100,98,?,nt,nt,nt,nt,nt,nt,
COCCN1C(=O)c2ccccc2C(C(=O)NCCCN2CCCC2)C1c1c[nH]c2ccccc12 (stereo unspecified),21,15,32,38*,42*,34*,1,105,94,101,99,93,
COc1ccc(NC(=O)Cn2c(=O)n(-c3ccccc3)c(=O)c3oc4ccccc4c32)c(OC)c1,4,15,232*[activator],106,126,109,1,94,87,90,89,96,RGS4-Gao HTS=106*
CCN(C(=O)CSc1ccc2ccccc2n1)C1CCS(=O)(=O)C1 (stereo unspecified),16,10,109,104,104,103,nt,nt,nt,nt,nt,nt,
CCc1ccc(-c2csc(NC(=O)COC(=O)CCc3nc4ccccc4s3)n2)cc1,22,13,100,100,100,104,nt,nt,nt,nt,nt,nt,
COC(CNC(=O)c1c[nH]c2ccc(S(=O)(=O)N3CCC4(CC3)OCCO4)cc2c1=O)OC,26,3,70,95,90,96,nt,nt,nt,nt,nt,nt,
CCCN1C(=O)c2cccc3c(N4CCCCC4)ccc(c23)C1=O,4,12,18*,92,75,90,1,100,103,100,103,99,RGS4-Gao HTS=92*
COc1ccccc1NS(=O)(=O)c1cc(NC(=O)c2cnccn2)ccc1N1CCOCC1,nt,3,98,94,101,?,nt,nt,nt,nt,nt,nt,
CSC1=NSC2=NC(=O)/C(=C/c3coc4ccc(O)cc4c3=O)C(=N)N12,15,13,97,97,96,92,nt,nt,nt,nt,nt,nt,
COc1ccc(NS(=O)(=O)c2ccc(OCC(=O)N3CCOCC3)cc2)cc1,26,0,12*,21*,13*,16*,0,100,77,91,82,89,
O=C(O)c1ccccc1-c1ccccc1C(=O)NNc1ccc([N+](=O)[O-])cc1,nt,6,100,99,101,?,nt,nt,nt,nt,nt,nt,
CCN1/C(=C/c2ccc3cccc(C)c3[n+]2CC)Sc2ccccc21,55,7,274,196*[activator],127,161*[activator],2,100,110,100,102,116,
Cc1cc(N2CCN(c3ccccc3)CC2)nc(-c2ccccc2O)n1,13,7,-549,38*,90,84,1,100,106,103,103,106,
CCOC(=O)c1ccc(S(=O)(=O)N2CCN(S(=O)(=O)CC)CC2)cc1,16,6,71,106,100,104,nt,nt,nt,nt,nt,nt,
O=C(O)CN1CCCCC1,13,11,100,99,99,97,nt,nt,nt,nt,nt,nt,
Cc1ccc(N/C=C(/C#N)c2ccsc2)cc1,26,12,103,102,102,100,nt,nt,nt,nt,nt,nt,
c1ccc(-c2nnsc2-c2nc3ccccc3[nH]2)cc1,18,6,99,84,56*,62,-1,106,107,104,107,100,RGS4-Gao HTS=84*
Cc1ccc(-c2nnc(Nc3ccc4c(c3)nc(C)n4C)c3ccccc23)cc1,12,32,100,98,100,97,nt,nt,nt,nt,nt,nt,
Cc1scc(C(=O)NNC(=S)NCC2CCCO2)c1-c1ccccc1 (stereo unspecified),12,1,22*,98,71,100,2,92,89,90,90,99,RGS4-Gao HTS=98*
Cc1ccc(C(=O)N/N=C2\SCC(=O)N2c2cc(C)ccc2C)cc1,47,3,22*,81,74,83,-2,109,107,108,106,108,RGS4-Gao HTS=81*
Cc1ccc(C2=N/C(=C\N3CCCCC3)C(=O)O2)cc1,31,89*,204*[activator],198*[activator],115,169*[activator],-2,101,101,101,103,99,

# Screens deposited in PubChem BioAssay by NMMLSC.
